Screens (PubChem)
OPRM1-OPRD1 inv – inverse agonists of MOR-DOR heterodimerization, primary screen, cell-based, luminescence; Mu-type opioid receptor (Homo sapiens) + Delta-type opioid receptor (Homo sapiens), …; cell-based MOR-DOR heterodimer luminescence, inverse agonism; inhibition, % at 9.3 µM; hit rate 0.21% among 340,000; in the data active = inhibition above about 22%, passing the limit was not always enough;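 note: 0% = cells with DMSO and 100% = wells without cells with DMSO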
HTR5A ag – HTR5A agonists in luminescence cell assay, primary screen, counter-screen for OPRM1-OPRD1 heterodimer agonist project, full-deck HTS. 5-hydroxytryptamine receptor 5A (Homo sapiens), P47898. cell-based. activation, % at 9.3 µM. hit rate 0.61% among 340,000. AID 504692, 2011; in the data active = activation mostly above about 9.5%, no sharp cut-off; inactive = mostly below about 7.6%;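 note: 0% = cells with vehicle only and 100% = reference agonist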
Target sequence (P47898 whole entry, looked up): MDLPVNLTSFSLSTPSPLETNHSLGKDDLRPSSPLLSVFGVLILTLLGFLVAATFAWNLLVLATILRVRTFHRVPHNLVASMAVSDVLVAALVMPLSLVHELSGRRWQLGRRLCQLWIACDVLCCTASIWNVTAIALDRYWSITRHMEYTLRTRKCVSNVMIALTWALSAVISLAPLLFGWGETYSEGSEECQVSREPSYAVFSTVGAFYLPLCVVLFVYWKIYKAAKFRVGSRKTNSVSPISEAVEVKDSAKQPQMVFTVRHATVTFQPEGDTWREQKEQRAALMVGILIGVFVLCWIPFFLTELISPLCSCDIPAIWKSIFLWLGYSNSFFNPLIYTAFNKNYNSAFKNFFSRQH
HTR5A inv ctr – HTR5A inverse agonists in luminescence cell assay, primary screen, counter-screen for OPRM1-OPRD1 heterodimer inverse agonist project, full-deck HTS; HTR5A cell line, inverse agonism; inhibition, % at 9.3 µM; hit rate 0.083% among 340,000; AID 504634, 2011; in the data active = inhibition mostly above about 23%, no sharp cut-off; inactive = mostly below about 18%;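 note: 0% = cells with DMSO and 100% = no-cell wells with DMSO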
MOR-DOR ag – agonists of OPRM1-OPRD1 heterodimerization, primary screen, cell-based, luminescence | Mu-type opioid receptor (Homo sapiens) + Delta-type opioid receptor (Homo sapiens), … | cells | activation, % at 9.3 µM | hit rate 0.3% among 340,000; in the data active = activation above about 18%;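 note: 0% = vehicle-treated cells and 100% = reference agonist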
* marks the source's active call; other numbers are inactive results. A selection: hits, their analogues and other compounds. The true share with any hit is near 1.1%.

SMILES	OPRM1-OPRD1 inv	HTR5A ag	HTR5A inv ctr	MOR-DOR ag
CCc1cc2c(COC(=O)c3cccc(NS(C)(=O)=O)c3)cc(=O)oc2cc1O	-85.8	11.9*	-16.4	10.4
CCN(c1ccccc1)S(=O)(=O)c1ccc(Cl)c(NC(=O)c2ccc(=O)[nH]n2)c1	-15.4	12.3*	-30.3	3.7
CC(C)c1ccc(S(=O)(=O)/N=C2\C=C(NS(=O)(=O)c3ccccc3)C(=O)c3ccccc32)cc1	30.4*	-6.0	14.7	-5.4
Cc1cccc(NC(=O)c2cc(-c3cccnc3)nc3c(C)cccc23)n1	-45.0	10.9*	-9.3	8.4
O=C(CCl)N=c1sccn1Cc1ccc(Cl)cc1Cl	-383.8	53.2*	-4.1	77.1*
COC(=O)c1cc(NC(=O)c2ccc(Cn3cc(Cl)cn3)o2)cc(C(=O)OC)c1	3.5	-3.6	15.1	-0.6
CCCc1ccc2oc(C(=O)N3CCN(c4cnccn4)CC3)c(C)c2c1	-15.7	12.7*	-33.4	2.9
CC(=O)NC12CC3CC(C1)CC(C(=O)N1CCN(S(=O)(=O)c4ccc(Cl)s4)CC1)(C3)C2	6.2	11.3*	-4.9	-1.2
CCn1nc(C(=O)N2CCc3ccccc32)c2ccccc2c1=O	0.2	5.1	-2.7	-0.1
CCn1c(O)c(/C=N/N=C/c2ccccc2)c2ccc(C3=NNC(=O)CC3)cc21	-25.8	12.7*	-28.1	5.7
CCCCSCCCNC(=O)C1CCC(CNS(=O)(=O)c2ccccc2)CC1 (stereo unspecified)	-11.2	12.5*	-48.5	1.9
COc1ccc(NC(=O)c2sc3nc(N4CCOCC4)c4c(c3c2N)CC(C)(C)OC4)c(OC)c1	14.5	-0.1	-9.0	-2.9
CCOC(=O)c1cc(-c2ccccc2)n(CCC(=O)NC(C)CC)c1C (stereo unspecified)	5.2	11.1*	30.0	-0.9
COc1ccc(/C=N/NC(=O)c2ccc(COc3ccccc3Cl)o2)cc1	-0.2	1.2	11.9	0.0
O=C(CCl)N=c1sccn1Cc1ccccc1Cl	-329.9	85.0*	-251.8	66.2*
CCC(=O)OCC(=O)N=c1sccn1Cc1ccccc1Cl	3.2	-5.2	10.2	-0.6
COc1ccc(CNC(=O)CN2C(=O)C(C)N(c3ccc(C)cc3)C2=O)cc1 (stereo unspecified)	8.4	11.8*	-8.4	-1.4
O=[N+]([O-])c1cccc(N/N=C/c2cc([N+](=O)[O-])ccc2O)c1	-17.7	0.6	-1.5	3.1
CCOc1ccccc1N1CCN(C(=O)NC2CCCCC2)CC1	18.8	0.5	-13.7	-3.4
Cc1ccc2c(c1)c1c3n2CCN(C(=O)CN2CCN(C)CC2)C3CCC1 (stereo unspecified)	4.4	9.1*	-4.5	-0.8
CCCc1nnc(NC(=O)CCC(=O)N2CCCCC2CC)s1 (stereo unspecified)	12.0	9.9*	-15.3	-2.2
Cc1ccc(N2CCN(C(=O)c3cn(CC4CCCCC4)nn3)C(C)C2)cc1 (stereo unspecified)	-11.8	-0.1	5.9	2.3
CCN(CCn1cccn1)Cc1c(C(=O)N2CCCCCCC2)nc2ccc(Cl)cn12	7.0	1.2	-5.9	-1.0
CC(=O)Nc1ccc(/C=N/NC(=O)CNS(=O)(=O)c2ccccc2)cc1	4.3	0.6	-1.6	-0.6
COc1cccc(/C=C(/C(=O)OCC(=O)NCC2CCCO2)c2ccccc2)c1 (stereo unspecified)	-29.0	11.0*	-27.3	4.4
SMILES	OPRM1-OPRD1 inv	HTR5A ag	HTR5A inv ctr	MOR-DOR ag
Cc1nc2ccccc2c2oc(C(=O)Nc3ccc4c(c3)OCCO4)cc12	-1.4	6.7	-18.5	0.3
Cc1ccc(NS(=O)(=O)c2ccc(NC(=O)c3cccc(NC(=O)C(C)C)c3)cc2)cc1	5.5	1.0	-29.4	-1.0
Cc1ccc(Cn2ccsc2=NC(=O)CCl)cc1	-294.1	92.5*	-46.0	59.1*
NC(=O)CSCc1c(Cl)cccc1Cl	11.2	12.5*	-19.5	-2.0
CC(C)Cc1nc2ccc(N)cc2[nH]1	0.9	7.3	12.9	-0.2
COc1ccccc1-n1c(=S)sc2c(=O)n(Cc3ccco3)c(SC)nc21	-7.1	10.2*	-12.2	1.3
CCN(c1ccccc1)S(=O)(=O)c1ccc(C(=O)N(CCCN(C)C)c2nc3cc4c(cc3s2)OCO4)cc1	-163.5	0.7	18.9	31.5*
COc1ccc(N(C(C)=O)c2nc(C)cc(C)c2C#N)c(OC)c1	11.3	3.9	-9.8	-1.7
CCC(C)n1c(=O)c(C(=O)Nc2ccccc2S(N)(=O)=O)c(O)c2ccccc21 (stereo unspecified)	-25.2	9.0*	7.6	4.2
CCCCS(=O)(=O)Nc1ccc(C)cn1	9.1	0.9	21.8	-1.7
S=C(c1ccc2c(c1)OCO2)N1CCN(c2cccc(Cl)c2)CC1	15.4	1.1	-4.4	-3.2
CCCCC(O)(c1ccc(F)cc1)C(CN1CCOCC1)c1ccc(Cl)cc1 (stereo unspecified)	-4.8	2.6	-10.1	0.9
Cc1ccc(OC(=O)c2cccc([N+](=O)[O-])c2)c(-n2nc3ccccc3n2)c1	14.9	-2.2	5.8	-2.5
COc1cc(NC(=O)C2CC(c3ccccc3Cl)=NO2)cc(OC)c1OC (stereo unspecified)	-4.1	-1.1	3.9	0.8
COc1ccccc1CNS(=O)(=O)c1ccc2c(c1)CC(=O)N2C	3.3	0.0	-10.8	-0.6
Cc1ccc(N2C(=O)c3ccccc3C2=O)nc1	15.6	-0.8	3.2	-3.3
CCCCN(C(=O)c1cccc(S(=O)(=O)N2CCN(C)CC2)c1)c1c(N)n(CCC)c(=O)[nH]c1=O	16.6	-1.3	2.0	-3.4
COC(=O)c1ccc(/C=N/NC(=O)C(=O)NCc2ccccc2)cc1	5.5	-1.1	3.1	-1.1
Cc1ccc(Nc2c(-c3ccccn3)nc3cccc(C)n23)cc1	34.1*	-4.5	-3.1	-6.7
C=CCN(CC=C)Cc1c(O)ccc2c1oc(=O)c1ccccc12	44.8*	-8.0	32.0	-7.6
CC(C)c1nnc(NC(=O)C2CCCN2C(=O)Nc2cccc(Cl)c2)s1 (stereo unspecified)	9.4	-1.6	-6.2	-1.5
CCOc1cccc2cc(C(=O)N3CCOCC3)c(=O)oc12	10.5	3.1	-25.3	-1.9
Cc1onc(C(=O)N2CCN(C(c3ccccc3)c3ccccc3)CC2)c1[N+](=O)[O-]	-80.9	12.7*	-33.4	16.3
CN(C)c1ccc(C(=O)/C=C/c2cccnc2)cc1	13.3	9.2*	-34.5	-2.7
COc1cc(C)ccc1OCCOCCOc1cccc2ccc(C)nc12	-16.1	8.7*	-24.1	3.3
